An excerpt weighted towards active compounds, which were near 19% of everything screened.
IL-1B inflam inh: inflammasome signaling inhibition, IL-1 beta readout | THP-1 LPS/ATP IL-1B secretion, AlphaLISA, 16 h; active compounds read low | activity change, % at 57.5 µM | 360,000 tested, 4.7% active | AID 743279; in the data active = activity change below about -50%; inconclusive = mostly about -30% to -49%; note: % is set by controls: 0 for no effect and ±100 for the full control effect
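THP-1 cells pretreated 1 hr with compounds (up to 57.5 uM final), then stimulated with LPS (250 ng/mL final) plus ATP (1.25 mM final); secreted IL-1B measured by AlphaLISA after 16 hr, decreased signal indicating inhibition.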
DT40 TDP1 CPT: DT40-hTDP1 cell growth loss with CPT | chicken DT40 Tdp1-/-;hTDP1 cells + 20 nM CPT, ATP luminescence, 48 h | 420,000 tested, 12% active | Potency, µM (top dose mostly 46.2 µM), inactives show at the top dose activity change, negative = growth inhibition, hits mostly inhibitors; note: potency is the fitted concentration of half-maximal effect; % is set by controls: 0 for no effect and ±100 for the full control effect; nearly all actives have a fitted effect of over 55% in size
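Chicken DT40 Tdp1-/- cells complemented with human TDP1, 400 cells/well, exposed to compounds plus 20 nM camptothecin for at least 48 h at 37 C; viability read as ATP content by CellTiter-Glo luminescence.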
BCR signal inh: blocks chronic active B-cell receptor signaling; 340,000 tested, 0.05% active; Potency, µM (series often up to 46.1 µM), without a hit: top-dose activity change, negative = inhibition, actives largely listed as inhibitors; ABC-DLBCL IkBa-CBG/CBR reporter, luminescence ratio, 4 h; active = well fitted inhibition curve with a large enough effect in the signal ratio, with a control signal flat, not every such curve was filed as active; inconclusive = small, poorly fitted or top-dose-only effect, or effect the other way, or a change in a side signal; the % refers to the signal ratio;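 note: potency is the fitted concentration of half-maximal effect; plate controls were basal doxycycline-induced cells for no effect and cells given 10 µM MG132 for full effect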
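TMD8 ABC-DLBCL cells carrying doxycycline-inducible green luciferase fused to IkappaBalpha plus unfused red luciferase were exposed to compounds (up to 46 uM) for 4 hrs at 37C. Activity came from the overlap-corrected green/red luminescence ratio.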
SW480 rereplic: induces DNA re-replication in SW480 colon adenocarcinoma cells; Potency, µM (doses to about 46.1 µM), for the others: at the highest dose re-replication activation, usual class: activators; SW480 DNA re-replication, Hoechst DNA content imaging, 48 h; 340,000 tested, 1.8% active; note: potency is the fitted concentration of half-maximal effect; % of control where 0% means no effect; nearly all actives have a fitted effect of over 55% in size
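Compounds, transferred as 23 nL by pin tool, were incubated with cells for 48 hr; DNA content per nucleus was then quantified by Hoechst staining and fluorescence plate imaging.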
DT40 TDP1 no CPT: qHTS for Inhibitors of human tyrosyl-DNA phosphodiesterase 1 (TDP1): qHTS in cells in absence of CPT; DT40 Tdp1-/- hTDP1 cells, no CPT, ATP luminescence, 48 h; Potency, µM (doses to about 46.2 µM), without a hit: at the top dose activity change, negative = growth inhibition, hits mostly inhibitors; 420,000 tested, 15% active; note: potency is the fitted concentration of half-maximal effect; % is set by controls: 0 for no effect and ±100 for the full control effect; nearly all actives have a fitted effect of over 55% in size
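DT40 Tdp1-/-;hTDP1 cells, no CPT (DMSO vehicle only), 400 cells/well; compounds pin-transferred; ≥48 hr, 37 °C; CellTiter-Glo 30 min RT dark, luminescence read.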
MCF10A rereplic: DNA re-replication induction in MCF 10a cells; AID 624296; Potency, µM (doses to about 46.1 µM), inactives show at the highest dose activity, positive = re-replication, actives largely listed as activators; MCF 10A DNA re-replication, Hoechst nuclear intensity, 48 h; 350,000 tested, 2.9% active; note: potency is the fitted concentration of half-maximal effect; % of control where 0% means no effect; nearly all actives have a fitted effect of over 50% in size
Starred values were filed as active, the others as inactive; [ ] = another dose, or the depositor's remark. Unless noted, calls come from the whole dose curve; as a rule, active = well fitted curve in the direction sought with a large enough effect; inconclusive = small, poorly fitted or top-dose-only effect, or another doubt; inactive = no such curve, though single readings can be large; an effect the other way counts as inactive or inconclusive.

Results for CC(NCC(O)COc1ccc2ccccc2c1)c1ccccc1 (stereo not given) ?
IL-1B inflam inh: -94*; DT40 TDP1 CPT: 16µM*; BCR signal inh: -10%; SW480 rereplic: 23µM*; DT40 TDP1 no CPT: 16µM*; MCF10A rereplic: inconclusive

Results for Nc1ccccc1C(=O)N1O[C@@H]2C=C[C@H]1CC2 ?
IL-1B inflam inh: 1; DT40 TDP1 CPT: -3%; BCR signal inh: inconclusive; SW480 rereplic: -2%; DT40 TDP1 no CPT: -1%; MCF10A rereplic: -10%

Results for CCOc1ccc(NC(=O)N2CCN(Cc3ccc4c(c3)OCO4)CC2)cc1 ?
IL-1B inflam inh: 0; DT40 TDP1 CPT: -7%; BCR signal inh: 2%; SW480 rereplic: -9%; DT40 TDP1 no CPT: 2%; MCF10A rereplic: -3%

What do the screens show for `CC(C)c1ccc(Nc2nc(Nc3ccc(Cl)cc3)nc(N3CCOCC3)n2)cc1`?
DT40 TDP1 CPT: inconclusive; DT40 TDP1 no CPT: 11µM*

What do the screens show for `CCN(CC)CCOC(=O)c1ccc(N/C=C(/C#N)c2nc(-c3ccc(OC)cc3)cs2)cc1`?
IL-1B inflam inh: -5; DT40 TDP1 CPT: 4.1µM*; BCR signal inh: -5%; SW480 rereplic: inconclusive; DT40 TDP1 no CPT: 4.6µM*; MCF10A rereplic: inconclusive

What do the screens show for `COc1ccc(OC)c(C(C[N+](=O)[O-])c2c(C)cc3ccccn23)c1` (stereo not given)?
IL-1B inflam inh: 0; DT40 TDP1 CPT: 2.1µM*; BCR signal inh: inconclusive; SW480 rereplic: inconclusive; DT40 TDP1 no CPT: 2.9µM*; MCF10A rereplic: inconclusive

What do the screens show for `O=C(Nc1nnc(SCc2ccccn2)s1)C1CC(=O)N(c2ccc(F)cc2)C1` (stereo not given)?
IL-1B inflam inh: 32; DT40 TDP1 CPT: -13%; BCR signal inh: inconclusive; SW480 rereplic: -1%; DT40 TDP1 no CPT: -18%; MCF10A rereplic: 10%

What do the screens show for `Cc1ccc(-c2nc3c4ccccc4ccn3c2CN2CCCCC2)cc1`?
IL-1B inflam inh: -1; DT40 TDP1 CPT: 23µM*; BCR signal inh: inconclusive; SW480 rereplic: 5%; DT40 TDP1 no CPT: 23µM*; MCF10A rereplic: inconclusive

What do the screens show for `CC(C)Oc1ccc(CNC(=O)c2ccc3nc(C(C)C)oc3c2)cc1`?
DT40 TDP1 CPT: 4%; DT40 TDP1 no CPT: inconclusive

Results for CC(Cl)C(=O)NC(=O)NC12CC3CC(CC(C3)C1)C2 (stereo not given) ?
IL-1B inflam inh: 0; DT40 TDP1 CPT: 16µM*; BCR signal inh: -14%; DT40 TDP1 no CPT: 21µM*; MCF10A rereplic: 16%

What do the screens show for `O=C1Nc2ccccc2N(C(=O)c2ccc(-c3ccccc3)cc2)C1c1nc2ccccc2[nH]1` (stereo not given)?
IL-1B inflam inh: 21; DT40 TDP1 CPT: inconclusive; DT40 TDP1 no CPT: 21µM*

What do the screens show for `CCc1cccc(NC(=O)C(Cc2ccccc2)NS(=O)(=O)c2ccc3c(c2)oc(=O)n3C)c1` (stereo not given)?
DT40 TDP1 CPT: 7%; DT40 TDP1 no CPT: -31%

Results for [N-]=[N+]=CC(=O)CNC(=O)[C@@H](Cc1ccccc1)N1C(=O)c2ccccc2C1=O ?
IL-1B inflam inh: 3; DT40 TDP1 CPT: -17%; BCR signal inh: 1%; SW480 rereplic: -2%; DT40 TDP1 no CPT: -23%; MCF10A rereplic: 2%

How did COc1ccc(C(=O)NCc2nc(-c3ccccc3NC(=O)c3cc(C)oc3C)oc2C)cc1F do in these assays?
DT40 TDP1 CPT: 25%; DT40 TDP1 no CPT: 3%

What do the screens show for `COCCN1C(=O)CCC1(C)C(=O)Nc1ccc2c(c1)OCCO2` (stereo not given)?
IL-1B inflam inh: -20; DT40 TDP1 CPT: 16%; DT40 TDP1 no CPT: 2%

Results for CC1CCC(C(C)C)C(OC(=O)Cn2c(-c3ccccc3)[n+](C)c3ccccc32)C1 (stereo not given) ?
IL-1B inflam inh: -103*; DT40 TDP1 CPT: 0.52µM*; BCR signal inh: inconclusive; SW480 rereplic: 15µM*; DT40 TDP1 no CPT: 0.46µM*; MCF10A rereplic: 18µM*

Results for Cc1ccc(S(=O)(=O)NN2CCCCCC2)cc1 ?
IL-1B inflam inh: -2; DT40 TDP1 CPT: -1%; DT40 TDP1 no CPT: -11%

How did CCOC(=O)[C@]12CCCC=C1N(Cc1ccc3c(c1)OCO3)C(=O)[C@H](CC(=O)N1CCCC1)C2 do in these assays?
IL-1B inflam inh: 18; DT40 TDP1 CPT: inconclusive; DT40 TDP1 no CPT: 21µM*

What do the screens show for `CC(C)=C(NC(=O)c1ccccc1)C(=O)NC(Cc1ccccc1)C(=O)O` (stereo not given)?
IL-1B inflam inh: 17; DT40 TDP1 CPT: 4%; BCR signal inh: 9%; SW480 rereplic: 3%; DT40 TDP1 no CPT: -9%; MCF10A rereplic: 9%

Results for Cc1cccn2c(=O)c3cc(S(=O)(=O)c4ccccc4)c(=N)n(CC4CCCO4)c3nc12 (stereo not given) ?
IL-1B inflam inh: 7; DT40 TDP1 CPT: inconclusive; BCR signal inh: 0%; SW480 rereplic: inconclusive; DT40 TDP1 no CPT: 12µM*; MCF10A rereplic: inconclusive

What do the screens show for `CCCC(O)(c1ccccc1)C(CN1CCOCC1)c1ccccc1` (stereo not given)?
IL-1B inflam inh: 26; DT40 TDP1 CPT: 21µM*; BCR signal inh: 8%; SW480 rereplic: -1%; DT40 TDP1 no CPT: inconclusive; MCF10A rereplic: -2%

What do the screens show for `O=C(CSc1ncc(-c2ccccc2)n1C1CCCC1)N1CCc2ccccc21`?
IL-1B inflam inh: -61*; DT40 TDP1 CPT: 23µM*; BCR signal inh: inconclusive; SW480 rereplic: -7%; DT40 TDP1 no CPT: 21µM*; MCF10A rereplic: 0%

Screening results (PubChem BioAssay)
